Screening results (PubChem BioAssay)
This is a sample that favours compounds with a hit; in the whole collection about 19% have one here.
HT1080NT lethal = kills 2HG-producing HT-1080-NT fibrosarcoma cells; HT-1080-NT fibrosarcoma viability, CellTiter-Glo ATP luminescence, 48 h; Potency, µM (series often up to 46.1 µM), for the others: at the top dose activity, negative = less viability, usual class: cytotoxic; hit rate 1.6% among 360,000;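 further: NT is the 2HG producing partner of a matched IDH1 knockdown line; potency means the concentration at half of the fitted maximal effect; 0% = DMSO-treated cells and -100% = media-only wells without cells; nearly all actives have a fitted effect of over 55% in size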
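HT-1080-NT; 750 cells/well; 5% FBS RPMI; 48 h compound, 37 degrees C; CellTiter-Glo luminescence; curve fitting and curve-class assignment.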
IL1B secr inh = blocks inflammasome-driven IL-1 beta release. THP-1 LPS/ATP IL-1B secretion, AlphaLISA, 16 h; hits give low values. activity change, % at 57.5 µM. hit rate 4.7% among 360,000. AID 743279; in the data active means activity change below about -50%; inconclusive means mostly about -30% to -49%
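Secreted IL-1B measured by AlphaLISA bead assay after 16 h compound exposure of THP-1 cells; compounds (final up to 57.5 uM) added 1 h before LPS (250 ng/mL) and ATP (1.25 mM) stimulation; lower signal means less secretion.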
HT1080 IDH1KD tx = HT-1080 IDH1 knockdown cell toxicity (counter line). AID 686971. Potency, µM (titrated, usually from 46.1 µM), inactives show at the top dose activity, negative = toxicity, most hits filed as cytotoxic. hit rate 2% among 360,000. HT-1080 IDH1 knockdown viability, ATP luminescence, 48 h;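 further: potency means the concentration at half of the fitted maximal effect; 0% = DMSO wells and -100% = cell-free medium wells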
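IDH1KD HT-1080 cells, 750/well, RPMI + 5% FBS; compound pinned after 2 h settling; 48 h, 37 °C; CellTiter-Glo luminescence; % activity normalised to DMSO and no-cell wells; curves fitted, classed by r2 and efficacy.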
DT40 TDP1 CPT = DT40-hTDP1 cell growth loss with CPT | Potency, µM (top dose mostly 46.2 µM), for the others: top-dose activity change, negative = growth inhibition, hits mostly inhibitors | chicken DT40 Tdp1-/-;hTDP1 cells + 20 nM CPT, ATP luminescence, 48 h | hit rate 12% among 420,000; further: potency means the concentration at half of the fitted maximal effect; nearly all actives have a fitted effect of over 55% in size
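Chicken DT40 Tdp1-/- cells complemented with human TDP1, 400 cells/well, exposed to compounds plus 20 nM camptothecin for at least 48 h at 37 C; viability read as ATP content by CellTiter-Glo luminescence.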
TDP1 cell noCPT = qHTS for Inhibitors of human tyrosyl-DNA phosphodiesterase 1 (TDP1): qHTS in cells in absence of CPT; DT40 Tdp1-/- hTDP1 cells, no CPT, ATP luminescence, 48 h; Potency, µM (series often up to 46.2 µM), for the others: at the top dose activity change, negative = growth inhibition, hits mostly inhibitors; hit rate 15% among 420,000; further: potency means the concentration at half of the fitted maximal effect; nearly all actives have a fitted effect of over 55% in size
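Readout: luminescence from CellTiter-Glo after 30 min in the dark at RT. Cells: DT40 Tdp1-/- with stable hTDP1, 400/well. Exposure: compounds alone, ≥48 hr, 37 °C.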
An asterisk follows results filed as active; i = inactive; ? = inconclusive; / = not tested or not shown; ! = a repeat was not active; [ ] = another dose, or the depositor's remark. Unless noted, the call rests on the fitted dose curve; in most records, active means well fitted curve in the direction sought with a large enough effect; inconclusive means small, poorly fitted or top-dose-only effect, or another doubt; inactive means no such curve, though single readings can be large; an effect the other way counts as inactive or inconclusive. Unless noted, on the % scale 0 is the no-effect control and ±100 the full control effect.

SMILES	HT1080NT lethal	IL1B secr inh	HT1080 IDH1KD tx	DT40 TDP1 CPT	TDP1 cell noCPT
Cc1ccc(CSCCNC(=O)c2ccccc2)cc1	5.5%	2.7	0.1%	-21.0%	-36.1%
COc1ccc(O)c(CN2CCC3(CCC(CNC(=O)C4CCCO4)O3)CC2)c1 (stereo not drawn)	/	/	/	-0.2%[9.04 µM]	-1.0%
Cc1ccc2nc(-c3ccc(C)c(NC(=O)CSc4ccc(Cl)cc4)c3)oc2c1	/	/	/	13µM*	?
O=C(Nc1ccn(CC(=O)N2CCN(c3ccccn3)CC2)c(=O)n1)OCc1ccccc1	29.6%	7.0	0.8%	9.2%	-27.3%
COC(=O)c1c(C)oc2ccc(N(C(=O)c3ccncc3)S(=O)(=O)c3c(C)cc(C)cc3C)cc12	/	/	/	1.84µM*	1.16µM*
CC(C)(C(=O)N1CCC1(C)C(=O)NS(=O)(=O)c1ccccc1Cl)c1ccccc1 (stereo not drawn)	17.4%	23.6	4.4%	-18.5%	6.7%
CC1CC2(CC(CN(C3CCCCC3)C3CCCCC3)OC2=O)C(=O)O1 (stereo not drawn)	?	18.8	8.5%	-23.3%	5.2%
CC1CCCN(C(=O)COc2ccc(NC(=O)c3cccs3)cc2)C1 (stereo not drawn)	13.7%	-56.5*	15.1%	-8.9%	-15.6%
CCNC(=S)Nc1ccc(C)c(Cl)c1	9.9%	-5.0	-2.7%	-12.5%	-21.5%
O=S(=O)(c1cc(C(F)(F)F)ccc1Cl)N1CCN(c2ncnc3ccccc23)CC1	?	-16.0	-21.2%	2.06µM*	2.06µM*
Cc1cccn2cc(CCNS(=O)(=O)c3cccc([N+](=O)[O-])c3)nc12	19.9%	22.9	9.5%	-2.4%	-1.5%
CCc1nc2cc(C(=O)N(C)CC3COCCO3)cc(NC(=O)c3ccccc3OC)c2n1C (stereo not drawn)	/	/	/	18.6%	-8.8%
O=C(N/N=C\c1ccc(Cl)cc1)C1=NOC2COC3(CCN(c4ccc([N+](=O)[O-])cc4)CC3)OCC12 (stereo not drawn)	-23.9%	0.0	-0.4%	10.3µM*	6.51µM*
O=C(NNC(=O)c1ccccc1F)c1ccc(-c2ccccc2Cl)o1	3.9%	-52.4*	2.0%	2.6%	?
CS(=O)(=O)N1CCc2cc(C(=O)N3CCN(c4ccccc4)CC3)ccc21	9.0%	i	21.9%	?	?
CC(C)Cc1nc2c(nnn2Cc2ccccc2F)c(=O)[nH]1	0.6%	-13.4	?	-9.7%	15.3%
Cc1ccccc1CNC(=O)c1ccc(CSCc2ccccc2)cc1	-4.7%	-22.8	-3.1%	?	20.6µM*
Cc1nc(C)c(-c2csc(Nc3ccccn3)n2)s1	?	0.0	-11.7%	-59.5%	?
Cn1c(=O)c2cc(NC(=O)Cc3ccccc3F)ccc2n1C/C=C/c1ccccc1	-4.5%	-18.0	-6.3%	?	?
Cc1ccc(C)c(N2CCN(CCN3CCCCC3)CC2)c1	7.6%	5.7	8.9%	-27.7%	?
CCc1ccccc1NC(=O)CN(C)C(=O)c1cc(C2CC2)nc2c1cnn2C(C)C	4.7%	-4.7	-0.1%	-23.6%	-4.2%
CCCCC(=O)NCCNC(=O)c1cc(OCC(F)(F)F)ccc1OCC(F)(F)F	21.0%	8.3	23.2%	-9.1%	3.3%
CCOC(=O)C1(Cc2cccc(OC)c2)CCN(Cc2cccnc2)CC1	-16.7%	11.2	-14.5%	?	29.1µM*
COc1cc(N=c2c([N+](=O)[O-])nn(-c3ccc4c(c3)OCCO4)n2O)cc(OC)c1	-18.5%	-22.3	?	1.46µM*	1.64µM*
CCN(CC)CCNC(=S)Nc1ccc2nc(N3CCN(CC)CC3)cc(C)c2c1	-23.7%	-58.6*	?	?	?
CN(C)c1cc(-c2ccccc2)nc(-c2ccccc2)n1	10.4%	-17.9	15.4%	-3.1%	11.2%
O=C(O)CCS(=O)(=O)c1nc(-c2cccs2)cc(C(F)(F)F)n1	?	-28.9	?	10.3µM*	14.6µM*
CC1CCN(S(=O)(=O)c2ccc3c(ccc(=O)n3CC(=O)Nc3cccc(F)c3)c2)CC1	/	/	/	14.6µM*	13µM*
CNS(=O)(=O)c1cccc(C(=O)OCC(=O)c2c(N)n(C)c(=O)n(C)c2=O)c1	0.8%	15.5	7.9%	-7.1%	?
